Assay results from PubChem BioAssay (NCATS).
Values joined by “and” are separate entries in the source; they are usually repeats but may differ in a detail not shown here. Equal entries are not always repeated. Records with an inconclusive call do not appear. A call without a number means that no potency is given here. Active and inactive are the calls of the source. Unless noted, the call rests on the fitted dose curve; in most records, active means well fitted curve in the direction sought with a large enough effect; inconclusive means small, poorly fitted or top-dose-only effect, or another doubt; inactive means no such curve, though single readings can be large; an effect the other way counts as inactive or inconclusive.

Assays:
[1] = target: Alpha-galactosidase A (Homo sapiens) (UniProt P06280); assay: Counterscreen for Glucocerebrosidase Inhibitors: qHTS Assay for Human alpha-Galactosidase at pH 4.5 (AID 992)
Method in brief: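 Enzyme at 2 nM final was combined with compound (0.7 nM to 77 uM) and 80 uM 4-methylumbelliferyl alpha-D-galactopyranoside in 50 mM citric acid, 0.005% Tween-20, pH 4.5. After 20 min at room temperature, fluorescence was read (Ex 365/Em 440 nm); AC50 came from Hill fits.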

[2] = Cell Viability - LYMP1-002 - Assay at 24 hr (AID 993)
Method in brief: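 Cells plated 2500/well, 5 hr 37 C; compounds added, 24 hr 37 C; CellTiter-Glo added, 30 min RT; luminescence read. Tetraoctylammonium bromide positive control. Hill-equation AC50.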

[3] = Cell Viability - LYMP1-002 - Assay at 40 hr (AID 994); further: nearly all actives have a fitted effect of over 60% in size
Method in brief: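 Luminescent ATP signal served as the viability readout, with decreases taken as toxicity. Cells were treated with compounds across a concentration range for 40 hours at 37 C, and AC50 values came from standard Hill modeling.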

[4] = target: alpha-glucosidase (Oryza sativa, rice) (UniProt Q653V4); assay: Counterscreen for Glucocerebrosidase Inhibitors: qHTS Assay for Rice alpha-Glucosidase at pH 5.0 (AID 997)
Method in brief: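 Rice alpha-glucosidase (4 nM final) with 400 uM 4-methylumbelliferyl-alpha-D-glucopyranoside in citrate buffer pH 5.0, 20 min at room temperature, stopped at pH 10; fluorescence 365/440 nm, compounds 0.7 nM–77 uM, AC50 from Hill fits.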

[5] = Validation of Assay for Modulators of Lamin A Splicing (AID 1459; active means well fitted curve in the direction sought with a large enough effect in the signal ratio; the % refers to the signal ratio;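 further: cells exposed to compound for two days before reading; ratio rise marks activators and ratio drop marks inhibitors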)
Method in brief: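 Dual-reporter HeLa S3 line (lamin A-EGFP minigene, DsRed2) treated with compounds 48 hrs, 0.5% DMSO final. Endpoint: EGFP/DsRed2 total intensity ratio from laser-scanning microplate cytometry.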

[6] = qHTS Assay for Lipid Storage Modulators (AID 1519; calls by dose curve); conditions: Drosophila S3 cells, BODIPY lipid droplet/cell ratio, laser cytometry, cells loaded with oleic acid
Method in brief: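 Cells seeded at 5,000 per well were treated with compounds over a concentration series and loaded with oleic acid (400 uM, as added). Lipid droplet fluorescence (488 nm excitation, 500-530 nm channel) was read by laser-scanning cytometry and normalized to 20 uM Triacsin C.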

[7] = target: Endonuclease 4 (Escherichia coli (strain K12)) (UniProt P0A6C1); assay: Counterscreen for APE1 Inhibitors: qHTS Validation Assay for Inhibitors of Endonuclease IV (AID 1708)
Method in brief: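 Concentration-response counterscreen run identically to the APE1 assay: 15 min room-temperature preincubation of 2 nM enzyme with compound, reaction started with 50 nM quenched abasic DNA, progress taken from kinetic fluorescence.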

[8] = qHTS for differential inhibitors of proliferation of Plasmodium falciparum line D10 (AID 1877);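 further: parasites grown with compound for 72 h before DNA staining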
[9] = qHTS for differential inhibitors of proliferation of Plasmodium falciparum line Dd2 (AID 1882); conditions: Potency: Plasmodium falciparum Dd2 proliferation inhibition; further: nearly all actives have a fitted effect of over 65% in size; further: potency means the concentration at half of the fitted maximal effect
Method in brief: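 Dd2-infected erythrocytes (0.3% parasitemia, 2.5% hematocrit final) incubated with compound 72 h at 37 C, 5% CO2; lysed with saponin/Triton buffer containing SYBR Green I, incubated overnight in the dark, then read by fluorescence (485/535 nm). Normalized to 0.29 uM artemisinin and DMSO.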

[10] = qHTS Assay for Identification of Small Molecule Inducers of Hypoxia Response (AID 2120; active means well fitted curve in the direction sought with a large enough effect in the signal ratio, with a control signal flat, not every such curve was filed as active; the % refers to the signal ratio)
Method in brief: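 ME-180 HRE-bla cells plated in Opti-MEM/0.5% dialyzed FBS, rested 4-5 h, then dosed with compound titrations by pin tool. After 17 h at 37 degrees C, CCF4 dye loaded 2.5 h at RT; 460/530 nm ratio gave %Activity and AC50.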

[11] = target: DNA repair nuclease/redox regulator APEX1 (Homo sapiens) (UniProt P27695); assay: qHTS Validation Assay for Inhibitors of the Human Apurinic/apyrimidinic Endonuclease 1 (APE1) (AID 1705; further: potency means the concentration at half of the fitted maximal effect;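 on activity change, negative = inhibition: TAMRA fluorescence gain over two minutes as APE1 cuts a quenched THF abasic duplex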)
Method in brief: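 Substrate: 50 nM final fluorophore/quencher THF-abasic duplex. Enzyme preincubated with compounds 15 min, RT. Progress derived from fluorescence difference, third minus first kinetic read.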

[12] = Counterscreen for APE1 Inhibitors: Fluorescent Dye Displacement Validation Assay (AID 1707); further: potency means the concentration at half of the fitted maximal effect
Method in brief: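 Thiazole Orange displacement from dsDNA: 250 nM ThO with 50 nM TAMRA-labelled abasic-site (tetrahydrofuran) duplex in 50 mM Tris-HCl pH7.5, 50mM NaCl, 2 mM MgCl2, 0.01% Tween-20. Loss of endpoint fluorescence (ex 480 nm, em 540 nm) flags DNA binders.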

[13] = qHTS for differential inhibitors of proliferation of Plasmodium falciparum line 7G8 (AID 1815);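 further: parasite growth measured after three days of incubation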; further: potency means the concentration at half of the fitted maximal effect
[14] = qHTS for differential inhibitors of proliferation of Plasmodium falciparum line GB4 (AID 1816); conditions: Potency: Plasmodium falciparum GB4 proliferation inhibition;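 further: parasite growth measured after 72 h incubation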; further: potency means the concentration at half of the fitted maximal effect
[15] = qHTS for differential inhibitors of proliferation of Plasmodium falciparum line 3D7 (AID 1876); further: potency means the concentration at half of the fitted maximal effect
[16] = qHTS for differential inhibitors of proliferation of Plasmodium falciparum line HB3 (AID 1886); conditions: Potency: Plasmodium falciparum HB3 proliferation inhibition;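 further: parasites grown with compound for 72 h before SYBR Green readout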; further: potency means the concentration at half of the fitted maximal effect
[17] = qHTS Assay for Modulators of Human Peripheral Myelin Protein 22 (PMP22) Expression/Activity (AID 1967; active means well fitted curve in the direction sought with a large enough effect in the signal ratio; the % refers to the signal ratio)
Method in brief: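 Engineered MSC80 cells, Pmp22-promoter green and EF-alpha red luciferase reporters; 24h compound treatment at 37 °C. Concentration-response fits on green, red and ratio signals, each overlap-corrected, with %Activity normalized to untreated wells.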

[18] = target: Ferritin light chain (Equus caballus) (UniProt P02791); assay: qHTS Validation Assay for Identification of Novel General Anesthetics (AID 2323)
Method in brief: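 Normalized fluorescence response, scaled between free 1-AMA and 1-AMA/apoferritin complex, fitted to a four-parameter Hill equation for concentration-effect values. Binding mix: 10 uM horse-spleen apoferritin, 50% saturated 1-AMA in PBS; read 380/535 nm after 10 min.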

[19] = qHTS for differential inhibitors of proliferation of Plasmodium falciparum line W2 (AID 1883); conditions: Potency: Plasmodium falciparum W2 proliferation inhibition;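 further: potency means the concentration at half of the fitted maximal effect; parasites grown with compound for 72 h before lysis and staining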
[20] = measured here: cell count channel max response
[21] = measured here: lipid channel max response

Alpha-galactosidase A (Homo sapiens), sequence (P06280 whole entry, looked up): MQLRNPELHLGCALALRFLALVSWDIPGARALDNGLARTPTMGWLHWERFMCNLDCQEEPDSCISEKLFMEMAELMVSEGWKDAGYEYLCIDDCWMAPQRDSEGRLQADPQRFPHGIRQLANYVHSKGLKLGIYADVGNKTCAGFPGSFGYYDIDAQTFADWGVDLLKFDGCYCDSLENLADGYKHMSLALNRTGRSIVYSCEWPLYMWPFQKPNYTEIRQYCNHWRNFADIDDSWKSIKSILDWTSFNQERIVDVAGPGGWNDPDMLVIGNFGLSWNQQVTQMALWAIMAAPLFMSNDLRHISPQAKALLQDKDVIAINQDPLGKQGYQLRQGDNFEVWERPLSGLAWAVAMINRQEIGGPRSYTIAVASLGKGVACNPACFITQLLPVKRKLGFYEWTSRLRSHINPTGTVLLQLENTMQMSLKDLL
DNA repair nuclease/redox regulator APEX1 (Homo sapiens), sequence (P27695 whole entry, looked up): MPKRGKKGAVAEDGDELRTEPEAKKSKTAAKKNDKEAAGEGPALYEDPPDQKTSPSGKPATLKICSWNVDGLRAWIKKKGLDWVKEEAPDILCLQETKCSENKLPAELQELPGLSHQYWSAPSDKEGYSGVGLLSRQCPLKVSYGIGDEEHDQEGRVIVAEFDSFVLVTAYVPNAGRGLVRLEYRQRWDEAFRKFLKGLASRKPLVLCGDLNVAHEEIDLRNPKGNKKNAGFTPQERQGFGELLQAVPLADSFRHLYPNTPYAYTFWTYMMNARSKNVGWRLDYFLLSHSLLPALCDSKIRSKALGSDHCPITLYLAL
Ferritin light chain (Equus caballus), sequence (P02791 2-175 limits assumed): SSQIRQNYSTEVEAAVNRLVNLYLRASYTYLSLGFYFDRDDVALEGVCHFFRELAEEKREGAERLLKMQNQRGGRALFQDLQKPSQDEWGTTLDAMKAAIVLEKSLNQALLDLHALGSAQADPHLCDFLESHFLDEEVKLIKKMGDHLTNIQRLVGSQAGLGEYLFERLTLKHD

Cc1cc(O)c2c(c1)C(=O)c1cc(O)cc(O)c1C2=O
outcome [1]: inactive
Potency [2]: inactive
Potency [3]: inactive
outcome [4]: inactive
outcome [5]: inactive
activity change, negative = inhibition ([6]; at 57.5 µM (top of the series)): -0.138% (inactive) and 5.28% (inactive)
max response [6, 20]: 55.1% and -15.9%
max response [6, 21]: 55.2% and -8.66%
outcome [7]: inactive
Potency [8]: inactive
Potency [9]: inactive
outcome [10]: inactive

CCC1=C(C)CN(C(=O)NCCc2ccc(S(=O)(=O)NC(=O)NC3CCC(C)CC3)cc2)C1=O (configuration not stated)
activity change, negative = inhibition ([6]; at 25.7 µM (top of the series)): -0.769% (inactive)
max response [6, 20]: -5.01%
max response [6, 21]: -5.89%

N=C(N=C(N)N)N1CCOCC1
activity change, negative = inhibition ([6]; at 25.7 µM (top of the series)): -1.12% (inactive)
max response [6, 20]: 14.2%
max response [6, 21]: 12.8%

Cc1ncc([N+](=O)[O-])n1CC(C)O (configuration not stated)
activity change, negative = inhibition ([6]; at 57.5 µM (top of the series)): 2.12% (inactive)
max response [6, 20]: 10.3%
max response [6, 21]: 12.9%

CC1(C)NC(=O)N(c2ccc([N+](=O)[O-])c(C(F)(F)F)c2)C1=O
outcome [1]: inactive
outcome [4]: inactive
outcome [5]: inactive
activity change, negative = inhibition ([6]; at 57.5 µM (top of the series)): -13.9% (inactive) and -13.7% (inactive)
max response [6, 20]: -10.4% and -26.6%
max response [6, 21]: -19.8% and -35.1%
Potency [11]: inactive
Potency [12]: inactive
outcome [7]: inactive
Potency [13]: inactive
Potency [14]: inactive
Potency [15]: inactive
Potency [8]: inactive
Potency [9]: inactive
Potency [16]: inactive
outcome [17]: inactive
Potency [18]: inactive

CCOc1cc(CC(=O)N[C@@H](CC(C)C)c2ccccc2N2CCCCC2)ccc1C(=O)O
activity change, negative = inhibition ([6]; at 25.7 µM (top of the series)): 0.216% (inactive)
max response [6, 20]: -5.3%
max response [6, 21]: -9.52%

CN(C)CCCC1(c2ccc(F)cc2)OCc2cc(C#N)ccc21 (configuration not stated)
outcome [5]: inactive
activity change, negative = inhibition ([6]; at 57.5 µM (top of the series)): 0.497% (inactive)
max response [6, 20]: -10.6%
max response [6, 21]: -12.9%
Potency [11]: inactive
Potency [12]: inactive
outcome [7]: inactive
Potency [15]: 10 µM (active)
Potency [19]: 2.24 µM (active)

Nc1nc(OCc2ccccc2)c2[nH]cnc2n1
outcome [1]: inactive
outcome [4]: inactive
outcome [5]: inactive
Potency [11]: inactive
Potency [12]: inactive
outcome [7]: inactive
Potency [13]: inactive
Potency [14]: inactive
Potency [15]: inactive
Potency [8]: inactive
Potency [9]: inactive
Potency [16]: inactive
Potency [18]: inactive

CN1C(C(=O)Nc2ccccn2)=C(O)c2sccc2S1(=O)=O
activity change, negative = inhibition ([6]; at 25.7 µM (top of the series)): -0.44% (inactive)
max response [6, 20]: -5.92%
max response [6, 21]: -4.62%

CC1Cc2ccccc2N1NC(=O)c1ccc(Cl)c(S(N)(=O)=O)c1 (configuration not stated)
activity change, negative = inhibition ([6]; at 57.5 µM (top of the series)): 7.15% (inactive)
max response [6, 20]: 9.62%
max response [6, 21]: 23.5%

O=c1c(O)c(-c2cc(O)c(O)c(O)c2)oc2cc(O)cc(O)c12
outcome [1]: inactive
outcome [4]: inactive
outcome [5]: inactive
activity change, negative = inhibition ([6]; at 25.7 µM (top of the series)): 2.34% (inactive)
activity change, negative = inhibition ([6]; at 57.5 µM (top of the series)): 14.6% (inactive) and -3.22% (inactive)
max response [6, 20]: -7.21% and 17.3% and -40.9%
max response [6, 21]: -2.79% and 29.1% and -42.9%
Potency [11]: 0.355 µM (active)
Potency [12]: 3.55 µM (active)
outcome [7]: inactive
Potency [15]: 10 µM (active)
Potency [9]: 4.47 µM (active)
Potency [19]: 14.1 µM (active)
Potency [18]: inactive

Cc1ccc(S(=O)(=O)NC(=O)NN2CC3CCCC3C2)cc1 (configuration not stated)
activity change, negative = inhibition ([6]; at 57.5 µM (top of the series)): 1.76% (inactive) and 2.62% (inactive)
max response [6, 20]: 7.98% and 20.6%
max response [6, 21]: 13.4% and 23.5%

CC1(C)C(=O)N(CCN2CCC(C(=O)c3ccc(F)cc3)CC2)c2ccccc21
outcome [1]: inactive
outcome [4]: inactive
outcome [5]: inactive
Potency [11]: inactive
Potency [12]: inactive
Potency [13]: 6.31 µM (active)
Potency [14]: 12.6 µM (active)
Potency [15]: 11.2 µM (active)
Potency [19]: 6.31 µM (active)
Potency [16]: 12.6 µM (active)

OC(CN1CCN(c2cccc(Cl)c2)CC1)C(c1ccccc1)c1ccccc1 (configuration not stated)
outcome [5]: inactive
Potency [11]: inactive
Potency [12]: inactive
Potency [13]: 14.1 µM (active)
Potency [19]: 10 µM (active)
Potency [18]: inactive

CCCOc1ccc2nc(NC(=O)OC)[nH]c2c1
activity change, negative = inhibition ([6]; at 57.5 µM (top of the series)): 5.26% (inactive)
max response [6, 20]: 3.19%
max response [6, 21]: 11.6%

CC(=O)N1CCN(c2ccc(OC[C@H]3CO[C@](Cn4ccnc4)(c4ccc(Cl)cc4Cl)O3)cc2)CC1
outcome [1]: inactive
outcome [4]: inactive
outcome [5]: inactive
Potency [11]: inactive
Potency [12]: inactive
outcome [7]: inactive

O=C(O)c1cn(-c2ccc(F)cc2)c2cc(N3CCNCC3)c(F)cc2c1=O
activity change, negative = inhibition ([6]; at 57.5 µM (top of the series)): 4.61% (inactive)
max response [6, 20]: 14.8%
max response [6, 21]: 20.1%

C[C@@H](N)C1CCC(C(=O)Nc2ccncc2)CC1 (some centres not stated)
outcome [5]: inactive
activity change, negative = inhibition ([6]; at 57.5 µM (top of the series)): 2.12% (inactive)
max response [6, 20]: -4.26%
max response [6, 21]: -0.634%
Potency [11]: inactive
Potency [12]: inactive
outcome [7]: inactive
Potency [13]: inactive
Potency [14]: inactive
Potency [15]: inactive
Potency [8]: inactive
Potency [9]: inactive
Potency [16]: inactive
outcome [17]: inactive
Potency [18]: inactive

Nc1nc(Cl)nc2c1ncn2[C@H]1C[C@H](O)[C@@H](CO)O1
activity change, negative = inhibition ([6]; at 57.5 µM (top of the series)): -3.99% (inactive)
max response [6, 20]: -0.0923%
max response [6, 21]: -3.39%

Oc1ccc(OCc2ccccc2)cc1
activity change, negative = inhibition ([6]; at 25.7 µM (top of the series)): -0.0547% (inactive)
max response [6, 20]: -20%
max response [6, 21]: -20.9%

Cc1cc2c(s1)Nc1ccccc1N=C2N1CCN(C)CC1
activity change, negative = inhibition ([6]; at 57.5 µM (top of the series)): 13.5% (inactive)
max response [6, 20]: -2.56%
max response [6, 21]: 9.09%

Cc1cc2cc3c(C)cc(=O)oc3c(C)c2o1
activity change, negative = inhibition ([6]; at 25.7 µM (top of the series)): -0.305% (inactive)
max response [6, 20]: -4.86%
max response [6, 21]: -6.06%

O=C(NCC1CCCCN1)c1cc(OCC(F)(F)F)ccc1OCC(F)(F)F (configuration not stated)
outcome [5]: inactive
Potency [11]: inactive
Potency [12]: inactive
outcome [7]: inactive
Potency [18]: inactive

Cc1nc2n(c(=O)c1CCN1CCC(c3noc4cc(F)ccc34)CC1)CCCC2
outcome [1]: inactive
outcome [4]: inactive
outcome [5]: inactive
activity change, negative = inhibition ([6]; at 25.7 µM (top of the series)): -3.92% (inactive)
activity change, negative = inhibition ([6]; at 57.5 µM (top of the series)): 0.755% (inactive)
max response [6, 20]: -8.38% and -35%
max response [6, 21]: -11.2% and -35%
Potency [11]: inactive
Potency [12]: inactive
outcome [7]: inactive
Potency [18]: inactive
